# Reference: article PMC7862700, “An all-to-all approach to the identification of sequence-specific readers for epigenetic DNA modifications on cytosine”
# Tests used:
# Experiment in all cases: DAPPL (digital affinity profiling via proximity ligation, sequencing); 10 mM Tris-HCl pH 7.5, 50 mM NaCl, 1 mM DTT, 4% glycerol, room temperature, 30 min; GST-TFs on glutathione beads, 16-mer random dsDNA library, 0.1% formaldehyde crosslink after washing; high values mean tight binding
# FLI1 = molecular target: T1, FLI1 (Homo sapiens, UniProt Q01543 1-452); conditions: protein: recombinant; tags: N-terminal GST; dsDNA, one strand shown
# T1 sequence: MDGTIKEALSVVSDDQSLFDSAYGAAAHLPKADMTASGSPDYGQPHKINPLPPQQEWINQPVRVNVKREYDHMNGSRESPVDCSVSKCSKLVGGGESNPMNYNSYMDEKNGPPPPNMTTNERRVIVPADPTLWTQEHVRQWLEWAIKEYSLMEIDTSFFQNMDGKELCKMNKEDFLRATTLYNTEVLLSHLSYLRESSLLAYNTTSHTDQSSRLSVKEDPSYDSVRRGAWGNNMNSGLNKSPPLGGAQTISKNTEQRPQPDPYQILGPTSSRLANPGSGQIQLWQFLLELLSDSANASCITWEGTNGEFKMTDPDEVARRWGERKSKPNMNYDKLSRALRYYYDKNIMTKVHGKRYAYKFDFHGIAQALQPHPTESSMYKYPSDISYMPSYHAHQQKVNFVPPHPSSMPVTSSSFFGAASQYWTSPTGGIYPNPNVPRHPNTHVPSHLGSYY
# How it was run: (§1)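 Sequencing on an Illumina NextSeq500 followed washing, crosslinking with 0.1% formaldehyde, proximity ligation (BsaI/T4 ligase, 1 h, 37 °C) and PCR amplification of pools that had been incubated for 30 min at room temperature with 200 nmole of a random double-stranded 16-mer DNA library in Tris/NaCl/DTT/glycerol buffer. Each pool held DNA-barcoded human transcription factors, expressed in yeast as GST fusions and captured on glutathione beads, plus a tag-only sample. Binding signal is a hexamer's read frequency for a factor divided by its frequency in the tag-only sample.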
# ELK1 = molecular target: T2, ELK1 (Homo sapiens, UniProt P19419 1-428); conditions: protein: recombinant; tags: N-terminal GST; dsDNA, one strand shown
# T2 sequence: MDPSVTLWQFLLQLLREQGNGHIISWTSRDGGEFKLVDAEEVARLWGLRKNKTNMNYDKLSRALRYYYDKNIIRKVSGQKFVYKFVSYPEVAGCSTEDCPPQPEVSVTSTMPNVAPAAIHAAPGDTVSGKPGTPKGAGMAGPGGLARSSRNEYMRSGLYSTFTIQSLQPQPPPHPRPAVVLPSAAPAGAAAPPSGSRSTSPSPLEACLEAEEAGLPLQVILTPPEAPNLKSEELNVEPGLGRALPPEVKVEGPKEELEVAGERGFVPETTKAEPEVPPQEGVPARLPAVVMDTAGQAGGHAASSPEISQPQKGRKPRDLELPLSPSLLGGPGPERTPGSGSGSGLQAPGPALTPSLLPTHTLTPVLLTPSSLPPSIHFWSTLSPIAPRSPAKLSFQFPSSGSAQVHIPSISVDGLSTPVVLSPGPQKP
# How it was run: as §1
# GABPA = molecular target: T3, GABPA (Homo sapiens, UniProt Q06546 1-454); conditions: protein: recombinant; tags: N-terminal GST; dsDNA, one strand shown
# T3 sequence: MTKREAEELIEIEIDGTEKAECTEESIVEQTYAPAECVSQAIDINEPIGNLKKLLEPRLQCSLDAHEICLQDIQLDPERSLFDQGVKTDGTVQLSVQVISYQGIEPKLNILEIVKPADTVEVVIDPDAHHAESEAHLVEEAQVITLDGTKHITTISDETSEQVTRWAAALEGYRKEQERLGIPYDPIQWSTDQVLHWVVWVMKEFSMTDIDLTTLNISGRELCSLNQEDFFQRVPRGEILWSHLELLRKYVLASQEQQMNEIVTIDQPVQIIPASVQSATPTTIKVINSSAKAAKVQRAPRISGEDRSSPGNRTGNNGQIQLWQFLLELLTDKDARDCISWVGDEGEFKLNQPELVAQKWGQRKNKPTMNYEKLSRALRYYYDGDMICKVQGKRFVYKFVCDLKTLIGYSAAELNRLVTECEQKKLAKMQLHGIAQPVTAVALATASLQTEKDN
# How it was run: as §1
# ERG = molecular target: T4, ERG (Homo sapiens, UniProt P11308 1-479); conditions: protein: recombinant; tags: N-terminal GST; dsDNA, one strand shown
# T4 sequence: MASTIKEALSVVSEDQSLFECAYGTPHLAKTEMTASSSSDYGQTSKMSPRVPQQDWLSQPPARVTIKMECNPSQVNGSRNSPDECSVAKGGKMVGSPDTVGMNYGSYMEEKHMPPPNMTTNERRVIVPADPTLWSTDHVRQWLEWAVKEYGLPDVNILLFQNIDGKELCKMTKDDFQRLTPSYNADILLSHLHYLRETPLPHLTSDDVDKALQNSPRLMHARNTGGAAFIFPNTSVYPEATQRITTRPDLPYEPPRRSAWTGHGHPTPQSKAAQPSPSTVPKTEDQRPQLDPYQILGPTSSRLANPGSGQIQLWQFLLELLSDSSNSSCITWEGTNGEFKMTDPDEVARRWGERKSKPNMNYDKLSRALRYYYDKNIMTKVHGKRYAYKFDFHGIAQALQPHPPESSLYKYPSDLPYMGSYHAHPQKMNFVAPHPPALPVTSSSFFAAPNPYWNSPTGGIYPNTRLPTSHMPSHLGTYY
# How it was run: as §1
# ELF1 = ELF1 (Homo sapiens, UniProt P32519 1-619); conditions: protein: recombinant; tags: N-terminal GST; dsDNA, one strand shown
# How it was run: as §1
# EHF = molecular target: T5, EHF (Homo sapiens, UniProt Q9NZC4 1-300); conditions: protein: recombinant; tags: N-terminal GST; dsDNA, one strand shown
# T5 sequence: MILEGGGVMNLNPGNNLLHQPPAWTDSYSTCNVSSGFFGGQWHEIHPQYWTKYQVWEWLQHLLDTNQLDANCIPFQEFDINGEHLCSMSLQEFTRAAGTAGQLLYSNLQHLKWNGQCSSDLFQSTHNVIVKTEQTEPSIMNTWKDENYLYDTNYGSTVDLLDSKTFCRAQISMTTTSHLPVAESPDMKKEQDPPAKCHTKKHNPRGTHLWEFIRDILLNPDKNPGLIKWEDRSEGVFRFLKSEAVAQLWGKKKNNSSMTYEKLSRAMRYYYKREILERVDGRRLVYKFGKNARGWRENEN
# How it was run: as §1
# SPI1 = SPI1 (Homo sapiens, UniProt P17947 1-270); conditions: protein: recombinant; tags: N-terminal GST; dsDNA, one strand shown
# How it was run: as §1
# SPIB = SPIB (Homo sapiens, UniProt Q01892 1-262); conditions: protein: recombinant; tags: N-terminal GST; dsDNA, one strand shown
# How it was run: as §1
# ELK3 = molecular target: T6, ELK3 (Homo sapiens, UniProt P41970 1-407); conditions: protein: recombinant; tags: N-terminal GST; dsDNA, one strand shown
# T6 sequence: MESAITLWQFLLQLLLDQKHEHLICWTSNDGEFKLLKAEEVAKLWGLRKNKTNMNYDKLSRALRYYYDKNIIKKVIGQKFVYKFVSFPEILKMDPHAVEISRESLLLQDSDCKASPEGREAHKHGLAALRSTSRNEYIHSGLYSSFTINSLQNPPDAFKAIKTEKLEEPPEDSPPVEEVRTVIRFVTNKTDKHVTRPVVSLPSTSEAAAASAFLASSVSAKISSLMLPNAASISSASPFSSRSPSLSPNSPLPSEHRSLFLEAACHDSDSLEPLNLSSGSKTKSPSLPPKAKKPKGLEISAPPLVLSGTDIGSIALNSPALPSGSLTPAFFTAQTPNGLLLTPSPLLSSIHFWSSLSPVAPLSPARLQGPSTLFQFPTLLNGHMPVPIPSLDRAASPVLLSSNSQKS
# How it was run: as §1
# FEV = molecular target: T7, FEV (Homo sapiens, UniProt Q99581 1-238); conditions: protein: recombinant; tags: N-terminal GST; dsDNA, one strand shown
# T7 sequence: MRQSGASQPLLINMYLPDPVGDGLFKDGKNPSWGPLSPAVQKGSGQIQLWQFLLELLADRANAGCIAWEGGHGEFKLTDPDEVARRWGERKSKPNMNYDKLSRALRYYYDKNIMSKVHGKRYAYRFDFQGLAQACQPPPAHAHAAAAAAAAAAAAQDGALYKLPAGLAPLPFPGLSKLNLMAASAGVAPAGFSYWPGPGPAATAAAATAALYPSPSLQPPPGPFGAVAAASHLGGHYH
# How it was run: as §1
# ETV5 = ETV5 (Homo sapiens, UniProt P41161 1-510); conditions: protein: recombinant; tags: N-terminal GST; dsDNA, one strand shown
# How it was run: as §1
# HSF1 = HSF1 (Homo sapiens, UniProt Q00613 1-529); conditions: protein: recombinant; tags: N-terminal GST; chain copies: 3; dsDNA, one strand shown
# How it was run: as §1
# SPIC = molecular target: T8, SPIC (Homo sapiens, UniProt Q8N5J4 1-248); conditions: protein: recombinant; tags: N-terminal GST; dsDNA, one strand shown
# T8 sequence: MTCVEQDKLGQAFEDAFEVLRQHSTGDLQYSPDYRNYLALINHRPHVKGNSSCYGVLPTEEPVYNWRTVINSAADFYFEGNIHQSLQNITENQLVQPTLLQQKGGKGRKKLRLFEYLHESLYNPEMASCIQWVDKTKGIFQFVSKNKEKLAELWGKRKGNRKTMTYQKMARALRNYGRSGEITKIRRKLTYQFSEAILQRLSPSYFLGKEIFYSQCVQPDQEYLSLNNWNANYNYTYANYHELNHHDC
# How it was run: as §1
# ELF4 = ELF4 (Homo sapiens, UniProt Q99607 1-663); conditions: protein: recombinant; tags: N-terminal GST; dsDNA, one strand shown
# How it was run: as §1
# ELK4 = molecular target: T9, ELK4 (Homo sapiens, UniProt P28324-2 1-405); conditions: protein: recombinant; tags: N-terminal GST; dsDNA, one strand shown
# T9 sequence: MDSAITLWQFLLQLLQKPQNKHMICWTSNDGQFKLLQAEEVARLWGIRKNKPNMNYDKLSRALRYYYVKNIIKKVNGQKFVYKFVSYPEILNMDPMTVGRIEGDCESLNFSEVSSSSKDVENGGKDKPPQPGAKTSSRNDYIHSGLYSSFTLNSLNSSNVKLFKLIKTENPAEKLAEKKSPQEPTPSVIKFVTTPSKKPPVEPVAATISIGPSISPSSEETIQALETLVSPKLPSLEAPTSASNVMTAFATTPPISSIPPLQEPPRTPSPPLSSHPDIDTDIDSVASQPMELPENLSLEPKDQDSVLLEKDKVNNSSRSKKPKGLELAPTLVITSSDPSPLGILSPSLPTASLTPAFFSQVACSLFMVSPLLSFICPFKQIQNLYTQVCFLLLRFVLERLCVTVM
# How it was run: as §1
# ETV2 = molecular target: T10, ETV2 (Homo sapiens, UniProt O00321 1-342); conditions: protein: recombinant; tags: N-terminal GST; dsDNA, one strand shown
# T10 sequence: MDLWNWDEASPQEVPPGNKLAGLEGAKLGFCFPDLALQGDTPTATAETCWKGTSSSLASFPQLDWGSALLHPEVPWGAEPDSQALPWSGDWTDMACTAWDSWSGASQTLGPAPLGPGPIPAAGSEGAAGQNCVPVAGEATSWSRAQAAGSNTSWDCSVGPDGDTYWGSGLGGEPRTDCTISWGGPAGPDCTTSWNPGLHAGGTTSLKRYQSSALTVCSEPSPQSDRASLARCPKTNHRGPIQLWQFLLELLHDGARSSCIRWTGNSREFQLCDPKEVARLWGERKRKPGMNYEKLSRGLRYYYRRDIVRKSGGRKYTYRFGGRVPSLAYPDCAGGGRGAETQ
# How it was run: as §1
# ELF3 = molecular target: T11, ELF3 (Homo sapiens, UniProt P78545 1-371); conditions: protein: recombinant; tags: N-terminal GST; dsDNA, one strand shown
# T11 sequence: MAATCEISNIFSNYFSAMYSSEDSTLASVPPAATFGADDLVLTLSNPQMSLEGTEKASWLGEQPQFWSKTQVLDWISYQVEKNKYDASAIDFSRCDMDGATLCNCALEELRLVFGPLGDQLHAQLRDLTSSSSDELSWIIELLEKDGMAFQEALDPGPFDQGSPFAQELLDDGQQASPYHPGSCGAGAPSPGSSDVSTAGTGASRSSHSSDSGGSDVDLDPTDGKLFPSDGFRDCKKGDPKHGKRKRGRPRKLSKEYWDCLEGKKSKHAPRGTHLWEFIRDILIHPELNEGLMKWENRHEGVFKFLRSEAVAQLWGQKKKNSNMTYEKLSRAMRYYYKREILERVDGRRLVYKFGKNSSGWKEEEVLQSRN
# How it was run: as §1
# CRX = CRX (Homo sapiens, UniProt O43186 1-299); conditions: protein: recombinant; tags: N-terminal GST; dsDNA, one strand shown
# How it was run: as §1
# ETV1 = ETV1 (Homo sapiens, UniProt P50549 1-477); conditions: protein: recombinant; tags: N-terminal GST; dsDNA, one strand shown
# How it was run: as §1
# Sequence of ETV5 (P41161 whole entry): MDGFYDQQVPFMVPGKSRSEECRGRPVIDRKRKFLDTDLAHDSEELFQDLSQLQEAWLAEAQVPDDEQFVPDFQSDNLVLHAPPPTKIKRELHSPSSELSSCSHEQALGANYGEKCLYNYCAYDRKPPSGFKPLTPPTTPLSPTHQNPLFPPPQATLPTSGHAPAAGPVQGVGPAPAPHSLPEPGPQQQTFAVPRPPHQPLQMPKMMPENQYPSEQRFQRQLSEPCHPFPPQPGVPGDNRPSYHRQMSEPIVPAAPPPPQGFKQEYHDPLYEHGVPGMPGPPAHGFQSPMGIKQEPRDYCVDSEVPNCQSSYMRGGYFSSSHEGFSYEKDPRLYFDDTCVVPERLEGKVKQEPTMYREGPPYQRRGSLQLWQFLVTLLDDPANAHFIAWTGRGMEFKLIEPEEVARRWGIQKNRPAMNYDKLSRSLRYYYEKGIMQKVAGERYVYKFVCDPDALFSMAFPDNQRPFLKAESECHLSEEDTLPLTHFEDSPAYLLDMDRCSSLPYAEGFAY
# Sequence of ETV1 (P50549 whole entry): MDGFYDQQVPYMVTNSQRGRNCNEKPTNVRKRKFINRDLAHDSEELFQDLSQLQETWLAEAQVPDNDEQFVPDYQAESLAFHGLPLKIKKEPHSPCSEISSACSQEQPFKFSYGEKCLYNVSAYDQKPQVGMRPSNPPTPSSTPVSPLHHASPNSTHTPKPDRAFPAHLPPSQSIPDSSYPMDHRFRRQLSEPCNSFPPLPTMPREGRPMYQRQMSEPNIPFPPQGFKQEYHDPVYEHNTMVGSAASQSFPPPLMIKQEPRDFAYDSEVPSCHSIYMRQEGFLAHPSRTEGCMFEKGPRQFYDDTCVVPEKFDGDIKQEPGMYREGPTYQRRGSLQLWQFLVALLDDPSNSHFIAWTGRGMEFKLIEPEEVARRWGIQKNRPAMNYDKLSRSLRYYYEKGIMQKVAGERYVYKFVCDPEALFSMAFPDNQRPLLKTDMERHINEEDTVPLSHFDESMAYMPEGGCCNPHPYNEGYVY
# Sequence of SPIB (Q01892 whole entry): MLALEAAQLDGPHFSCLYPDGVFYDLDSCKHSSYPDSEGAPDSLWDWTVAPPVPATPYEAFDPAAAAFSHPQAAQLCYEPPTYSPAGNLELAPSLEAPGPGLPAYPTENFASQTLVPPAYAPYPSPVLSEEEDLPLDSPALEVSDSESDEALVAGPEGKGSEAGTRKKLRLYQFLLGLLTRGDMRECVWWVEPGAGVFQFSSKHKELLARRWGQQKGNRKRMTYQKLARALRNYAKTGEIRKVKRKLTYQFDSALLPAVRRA
# Sequence of CRX (O43186 whole entry): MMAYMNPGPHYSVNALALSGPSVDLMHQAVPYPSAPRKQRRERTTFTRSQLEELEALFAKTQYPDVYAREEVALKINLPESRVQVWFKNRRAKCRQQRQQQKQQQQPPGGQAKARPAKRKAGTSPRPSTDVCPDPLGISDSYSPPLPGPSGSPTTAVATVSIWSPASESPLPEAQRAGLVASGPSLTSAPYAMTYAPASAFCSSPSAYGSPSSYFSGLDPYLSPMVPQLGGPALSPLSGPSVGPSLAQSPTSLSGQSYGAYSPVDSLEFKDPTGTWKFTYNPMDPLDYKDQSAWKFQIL
# Sequence of ELF4 (Q99607 whole entry): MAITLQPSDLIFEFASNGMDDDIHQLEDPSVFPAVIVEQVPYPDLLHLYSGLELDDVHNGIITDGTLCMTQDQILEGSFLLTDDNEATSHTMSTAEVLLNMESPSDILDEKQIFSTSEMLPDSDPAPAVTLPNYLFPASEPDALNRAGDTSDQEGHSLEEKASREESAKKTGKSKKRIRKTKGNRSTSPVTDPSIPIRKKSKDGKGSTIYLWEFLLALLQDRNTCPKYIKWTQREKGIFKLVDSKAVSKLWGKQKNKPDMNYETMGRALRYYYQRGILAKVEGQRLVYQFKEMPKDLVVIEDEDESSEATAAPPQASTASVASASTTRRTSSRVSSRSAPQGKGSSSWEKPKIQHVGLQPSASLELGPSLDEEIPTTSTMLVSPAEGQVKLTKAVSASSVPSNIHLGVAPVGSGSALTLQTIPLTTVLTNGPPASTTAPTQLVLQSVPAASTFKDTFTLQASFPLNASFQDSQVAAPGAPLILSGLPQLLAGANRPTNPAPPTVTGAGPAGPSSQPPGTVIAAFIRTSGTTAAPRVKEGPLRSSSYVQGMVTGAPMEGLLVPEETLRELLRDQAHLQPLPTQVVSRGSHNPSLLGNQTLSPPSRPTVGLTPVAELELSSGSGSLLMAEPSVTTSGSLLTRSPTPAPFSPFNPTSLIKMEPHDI
# Sequence of ELF1 (P32519 whole entry): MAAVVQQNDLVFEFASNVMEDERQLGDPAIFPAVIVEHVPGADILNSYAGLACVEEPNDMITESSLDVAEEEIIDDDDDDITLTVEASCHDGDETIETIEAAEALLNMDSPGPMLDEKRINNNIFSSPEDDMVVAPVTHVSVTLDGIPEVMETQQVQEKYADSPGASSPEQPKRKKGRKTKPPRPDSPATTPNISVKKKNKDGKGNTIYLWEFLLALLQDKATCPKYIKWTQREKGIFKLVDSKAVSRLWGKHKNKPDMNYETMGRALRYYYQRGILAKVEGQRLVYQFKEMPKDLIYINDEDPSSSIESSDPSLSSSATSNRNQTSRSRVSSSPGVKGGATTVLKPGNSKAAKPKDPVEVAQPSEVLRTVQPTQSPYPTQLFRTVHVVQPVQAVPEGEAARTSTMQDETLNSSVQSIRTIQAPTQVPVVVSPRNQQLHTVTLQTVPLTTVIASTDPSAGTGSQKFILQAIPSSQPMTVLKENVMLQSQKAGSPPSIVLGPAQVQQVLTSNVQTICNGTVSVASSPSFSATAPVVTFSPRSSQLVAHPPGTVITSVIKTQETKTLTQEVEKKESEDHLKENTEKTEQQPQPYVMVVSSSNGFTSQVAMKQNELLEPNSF
# Sequence of HSF1 (Q00613 whole entry): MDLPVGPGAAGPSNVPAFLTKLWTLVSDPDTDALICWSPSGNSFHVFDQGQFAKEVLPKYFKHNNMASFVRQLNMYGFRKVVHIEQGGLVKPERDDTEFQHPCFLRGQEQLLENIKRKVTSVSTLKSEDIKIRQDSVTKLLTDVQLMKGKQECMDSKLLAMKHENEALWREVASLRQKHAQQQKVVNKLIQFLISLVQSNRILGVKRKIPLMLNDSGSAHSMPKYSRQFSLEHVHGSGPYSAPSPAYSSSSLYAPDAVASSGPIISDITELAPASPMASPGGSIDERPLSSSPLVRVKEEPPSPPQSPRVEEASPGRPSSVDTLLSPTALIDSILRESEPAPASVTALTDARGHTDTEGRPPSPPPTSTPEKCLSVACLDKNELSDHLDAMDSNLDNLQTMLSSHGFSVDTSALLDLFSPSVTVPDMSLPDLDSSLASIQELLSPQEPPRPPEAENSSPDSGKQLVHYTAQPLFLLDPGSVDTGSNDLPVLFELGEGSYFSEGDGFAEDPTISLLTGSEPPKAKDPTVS
sequence,measurement,setting,value
CTTATT,binding signal,FLI1,"1.61 fold enrichment (6-mer frequency, TF over GST control)"
same,binding signal,ELK1,"1.39 fold enrichment (6-mer frequency, TF over GST control)"
same,binding signal,GABPA,"1.41 fold enrichment (6-mer frequency, TF over GST control)"
same,binding signal,ERG,"1.53 fold enrichment (6-mer frequency, TF over GST control)"
same,binding signal,ELF1,"1.5 fold enrichment (6-mer frequency, TF over GST control)"
same,binding signal,EHF,"1.48 fold enrichment (6-mer frequency, TF over GST control)"
same,binding signal,SPI1,"1.61 fold enrichment (6-mer frequency, TF over GST control)"
same,binding signal,SPIB,"1.44 fold enrichment (6-mer frequency, TF over GST control)"
same,binding signal,ELK3,"1.59 fold enrichment (6-mer frequency, TF over GST control)"
same,binding signal,FEV,"1.46 fold enrichment (6-mer frequency, TF over GST control)"
same,binding signal,ETV5,"1.42 fold enrichment (6-mer frequency, TF over GST control)"
same,binding signal,HSF1,"1.87 fold enrichment (6-mer frequency, TF over GST control)"
same,binding signal,SPIC,"1.62 fold enrichment (6-mer frequency, TF over GST control)"
same,binding signal,ELF4,"1.43 fold enrichment (6-mer frequency, TF over GST control)"
same,binding signal,ELK4,"1.49 fold enrichment (6-mer frequency, TF over GST control)"
same,binding signal,ETV2,"1.5 fold enrichment (6-mer frequency, TF over GST control)"
same,binding signal,ELF3,"1.51 fold enrichment (6-mer frequency, TF over GST control)"
same,binding signal,CRX,"2.55 fold enrichment (6-mer frequency, TF over GST control)"
same,binding signal,ETV1,"1.52 fold enrichment (6-mer frequency, TF over GST control)"
